# Source: PubChem BioAssay
# Fam108B counter: Fam108B inhibition, counter-screen for RBBP9 inhibitors; actives 0.33% (n = 300,000); recombinant Fam108B, FP-Rh probe fluorescence polarization; inhibition, % at 9.51 µM;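 active means inhibition above the screen mean inhibition plus 3 SD, computed separately per campaign, cut at about 18% in these data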;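 further: inhibitors lower polarization as less probe binds the enzyme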
# PME-1 inh: PME-1 (human) inhibition. actives 0.53% (n = 320,000). inhibition, % at 5.9 µM. AID 2130. recombinant PME-1, FP-Rh probe fluorescence polarization;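 active means inhibition above the campaign mean of all compounds plus 3 SD, cut at about 26% in these data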;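 further: competitive labeling of PME-1 active site by serine hydrolase directed probe; 0% = PME-1 with DMSO and 100% = wells lacking PME-1 enzyme; inhibitors block probe labeling so polarization falls and inhibition rises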
# Target sequence (Q9Y570 whole entry, looked up): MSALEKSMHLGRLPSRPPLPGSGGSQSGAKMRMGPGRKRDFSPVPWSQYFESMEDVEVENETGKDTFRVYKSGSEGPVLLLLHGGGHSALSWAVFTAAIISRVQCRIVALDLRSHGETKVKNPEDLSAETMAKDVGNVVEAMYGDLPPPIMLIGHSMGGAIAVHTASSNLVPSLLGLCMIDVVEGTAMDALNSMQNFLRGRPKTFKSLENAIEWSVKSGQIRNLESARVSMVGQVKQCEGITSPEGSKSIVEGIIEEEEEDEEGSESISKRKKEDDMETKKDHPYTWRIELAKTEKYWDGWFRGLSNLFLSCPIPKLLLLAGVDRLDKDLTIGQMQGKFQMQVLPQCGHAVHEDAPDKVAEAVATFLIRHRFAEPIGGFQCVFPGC
# LYPLA2 counter: LYPLA2 (human) inhibition in PME1 counter-screen. recombinant LYPLA2, FP-Rh probe fluorescence polarization. inhibition, % at 5.9 µM. AID 2177. O95372. actives 0.38% (n = 320,000);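 active means inhibition above the screen-wide mean plus 3 SD, limit set per campaign, cut at about 26% in these data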;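 further: 0% = LYPLA2 with DMSO and 100% = wells lacking LYPLA2 enzyme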
# LYPLA1 inh: LYPLA1 (human) inhibition in PME1 counter-screen | O75608 | recombinant LYPLA1, FP-Rh probe fluorescence polarization | inhibition, % at 5.9 µM | actives 0.16% (n = 320,000) | AID 2174;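 active means inhibition above the mean of all tested compounds plus 3 SD, set per campaign, cut at about 14% in these data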;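 further: inhibitors block serine hydrolase probe labeling of LYPLA1 so polarization falls; 0% = enzyme with DMSO and 100% = wells lacking LYPLA1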
# Target sequence (O75608 whole entry, looked up): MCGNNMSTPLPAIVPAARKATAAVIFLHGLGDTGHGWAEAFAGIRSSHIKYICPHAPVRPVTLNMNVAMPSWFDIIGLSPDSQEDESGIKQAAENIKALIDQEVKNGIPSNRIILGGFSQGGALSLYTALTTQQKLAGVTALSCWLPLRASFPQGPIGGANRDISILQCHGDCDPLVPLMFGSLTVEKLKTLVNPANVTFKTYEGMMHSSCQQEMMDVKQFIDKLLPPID
# PREPL inh: inhibits the human prolyl oligopeptidase-like enzyme | AID 2751 | actives 0.68% (n = 320,000) | inhibition, % at 5.96 µM | Q4J6C6 | recombinant PREPL, fluorescence polarization activity-based probe;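 further: 0% = enzyme with DMSO and 100% = wells lacking enzyme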
# PREPL confirm: human PREPL inhibition, confirmation. shares compounds with PREPL inh. recombinant PREPL, fluorescence polarization activity probe. inhibition, % at 5.96 µM. actives 67% (n = 2,000);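 further: 0% = protein with DMSO and 100% = wells lacking protein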
# * = called active by the depositor; x = not tested or not shown. An excerpt weighted towards active compounds, which were near 1.3% of everything screened. Unless noted, no stated cut-off is given here; in the data, active means inhibition above about 43%; inactive means the rest.
SMILES,Fam108B counter,PME-1 inh,LYPLA2 counter,LYPLA1 inh,PREPL inh,PREPL confirm
COc1cc(NC(C)CCCN)c2ncccc2c1 (configuration not stated),0,6,4,4,57*,39
C=C1C(O)[C@@H]2O[C@]3(CC[C@H](/C=C/C(C)[C@@H]4CC(C)=CC5(O[C@H](C[C@@](C)(O)CO)CCC5O)O4)O3)CC[C@H]2O[C@@H]1C(O)CC(C)[C@H]1OC2(CCCCO2)CCC1C (some centres not stated),x,x,x,x,15,x
Cc1ccc(-c2csc(N3CCN(c4cc5c(cc4Cl)nc(-c4ccncc4)n5CCN4CCCCC4)CC3)n2)cc1,-1,5,-5,-2,45*,37
CN1C(C(=O)N2CCc3ccccc3C2)=CC(c2ccc(F)cc2)=NS1(=O)=O,1,15,10,5,-6,x
C[C@H]1CN([C@@H](C)CO)C(=O)Cc2cc(NC(=O)C3CC3)ccc2O[C@H]1CN(C)Cc1ccc(Oc2ccccc2)cc1,x,x,x,x,-6,x
CCN(C(=O)c1cnc(OC)cc1C(F)(F)F)c1ccc(Cl)cc1Cl,2,1,-3,0,12,x
Cc1ccc(C(=O)N2CCN(Cc3nc4sc5c(c4c(=O)[nH]3)CCCC5)CC2)cc1,1,1,4,3,8,x
O=C1C(NS(=O)(=O)c2ccccc2)=C(N2CCN(c3ccc(F)cc3)CC2)C(=O)c2ccccc21,5,5,6,1,59*,61*
O=C(O)c1cc(O)c2c(c1)[C@@H]([C@H]1c3cc(C(=O)O)cc(O)c3C(=O)c3c(O[C@@H]4O[C@H](CO)[C@@H](O)[C@H](O)[C@H]4O)cccc31)c1cccc(O[C@@H]3O[C@H](CO)[C@@H](O)[C@H](O)[C@H]3O)c1C2=O,x,x,x,x,96*,42
CC(=O)NC1=NN(C(C)=O)C(C)(c2ccc(C)o2)S1 (configuration not stated),-1,-4,1,2,9,x
Cc1ccc(N(CC(=O)NCC2CCCO2)C(=O)CCC(=O)Nc2nccs2)cc1C (configuration not stated),3,1,-1,-1,5,x
CCN1C(=O)[C@H]2[C@@H](c3ccc(-c4ccc(Cl)c(Cl)c4)c(OC)c3)N[C@@](C)(C(=O)OC)[C@H]2C1=O,1,4,6,5,18,x
C=CCn1c(SCC(=O)OCC)nc2cc(C(=O)NCc3ccco3)ccc2c1=O,-1,2,-13,-8,11,x
Cc1ccc2[nH]c3c(c2c1)CN(C(=O)CN1CCCc2ccccc21)CC3,5,3,-8,-5,30,x
CC(C)=C1SC(N2CCN(c3ccc(C)cc3)CC2)=NC1=O,1,-1,6,0,50*,45*
CCN1CCN(C(=O)c2ccc(COc3cccc(Cl)c3)o2)CC1,0,0,5,3,-11,x
Nc1cc(N)cc(-c2nc3ccccc3[nH]2)c1,17,32*,-9,-9,49*,13
Cc1ccccc1-n1c(SCC(=O)NC(N)=O)nc2sc(-c3ccccc3)cc2c1=O,-7,-5,-4,-6,1,x
COc1ccc(NCc2nn(CC(=O)c3ccc(Br)cc3)c3[n+]2CCCCC3)cc1,1,0,5,-3,51*,55*
COc1cc(C(=O)NCC2CCCO2)ccc1OCc1ccc(Cl)cc1Cl (configuration not stated),-4,-1,-4,-8,44*,43
CN(CCO)c1ccc(C=NNc2ccc([N+](=O)[O-])cc2S(=O)(=O)Nc2ccccc2C(=O)O)cc1,x,x,x,x,11,x
CCOC(=O)NC(=O)c1cn(CCN(C)C)c(=O)[nH]c1=O,-1,1,-2,1,6,x
CCN1C(=O)[C@H]2[C@@H](c3ccc(-c4ccc(F)cc4)cc3)N3CCCC[C@@]3(C(=O)OC)[C@H]2C1=O,-4,-2,2,-2,45*,40
CSc1ccc(S(=O)(=O)N2CCC(C(=O)NC3CC3)CC2)cc1,2,4,-3,-1,-8,x
CN1CCN(c2ccc(NC(=O)c3ccc(C(F)(F)F)cc3)cn2)CC1,2,-1,-1,-2,8,x
SMILES,Fam108B counter,PME-1 inh,LYPLA2 counter,LYPLA1 inh,PREPL inh,PREPL confirm
CCOc1cc(N2CCOCC2)c(OCC)cc1NC(=O)COC(=O)CCc1c[nH]c2ccccc12,-3,4,0,-6,76*,69*
CC(=O)N1CCN(C(=O)CN2C(=O)NC(C)(c3ccc4ccccc4c3)C2=O)CC1 (configuration not stated),x,-5,-8,-1,12,x
Cc1ccc(C)c(-n2c3nc(=O)n(C)c(=O)c-3cc3ccccc32)c1,-1,-6,8,-1,8,x
O=C1NC(Cc2ccccc2)c2nc3ccc(Cl)cc3c(=O)n2-c2ccccc21 (configuration not stated),x,x,x,x,16,x
CCOC(=O)c1ccc2ncc(C(=O)OCC)c(Nc3ccc(N4CCOCC4)cc3)c2c1,-1,10,3,3,45*,42
COc1cc2[nH]c3c(N4CCN(c5ccc(Cl)cc5)CC4)ncnc3c2cc1OC,14,28*,-40,-26,95*,75*
CCN(CC)CCCN1C=C2C(=O)C(C)(OC(=O)CCc3ccccc3)C(=O)C=C2C=C1c1ccc(C#N)cc1 (configuration not stated),4,7,7,-1,43*,30
CCOC(=O)C1=C(COC(=O)C2CC(=O)N(c3ccc(C)cc3)C2)NC(=O)NC1C (configuration not stated),2,-6,2,3,1,x
CCc1cccc(CC)c1NC(=S)N(CCN(C)C)C(C)c1cccnc1 (configuration not stated),0,4,1,0,-10,x
Cc1ccc(S(=O)(=O)/N=C(/Nc2cccc3ccccc23)c2ccc(F)cc2)cc1,-1,-5,5,-3,-2,x
COc1ccc(N2CCN(CCCNS(=O)(=O)c3c(C)noc3/C=C/N(C)C)CC2)cc1,-1,6,4,1,71*,28
COc1ccccc1-[n+]1c(C)cc(/C=C2\Sc3ccccc3N2C)cc1C,-3,-3,5,-1,64*,71*
Oc1ccc2ccccc2c1/C=N/Nc1ccccc1,9,2,7,5,1,x
CC(C)CC1NC(=O)c2cc(Cl)ccc2-n2c1nc1ccc(F)cc1c2=O (configuration not stated),x,x,x,x,-7,x
CCCC(=NCc1ccccc1)C1=C(O)C(C(=O)OC)C(C)(C)CC1=O (configuration not stated),0,-2,6,4,24,x
COc1cc2cnc(-c3ccccc3F)cc2cc1OC,x,x,x,x,6,x
CC(C)=C1SC(N2CCN(c3ccc(Cl)cc3)CC2)=NC1=O,2,3,-4,0,50*,48*
CN(C)c1nc(-c2ccccn2)nnc1-c1ccccc1,5,1,-3,0,52*,79*
CCCCCNc1nc(N2CCCC2)c2c(c1C#N)CCN(C)C2,4,6,1,-1,55*,57*
CC(C)(C)c1nnc(NS(=O)(=O)c2cc(Cl)ccc2Cl)s1,-2,-4,-3,-8,-5,x
CCc1ccc(Nc2n[n+](-c3ccccc3)c(-c3ccc(N(CC)CC)cc3)s2)cc1,3,-7,0,3,64*,68*
CC(=O)N1CCC2(CC1)C/C(=N\NC(=S)Nc1ccccc1F)c1cc(O)ccc1O2,3,16,19,10,38,x
Cc1c(-c2csc(N)n2)cnn1C,-4,4,-3,-2,1,x
